# Test results published in PubChem BioAssay (NCATS).
# Records with an inconclusive call do not appear. A call without a number means that no potency is given here. Activity calls are given as the source filed them. Unless noted, calls come from the whole dose curve; as a rule, active = well fitted curve in the direction sought with a large enough effect; inconclusive = small, poorly fitted or top-dose-only effect, or another doubt; inactive = no such curve, though single readings can be large; an effect the other way counts as inactive or inconclusive.
# What was measured:
# [1] = biological target: Glutathione peroxidase 1 (Homo sapiens) (UniProt P07203); test: Primary qHTS Assay for Inhibitors of Recombinant Selenoprotein Glutathione Peroxidase 1 (GPX1) (AID 1845191); note: nearly all actives have a fitted effect of over 65% in size
# Chain of Glutathione peroxidase 1 (Homo sapiens) (P07203 whole entry, looked up): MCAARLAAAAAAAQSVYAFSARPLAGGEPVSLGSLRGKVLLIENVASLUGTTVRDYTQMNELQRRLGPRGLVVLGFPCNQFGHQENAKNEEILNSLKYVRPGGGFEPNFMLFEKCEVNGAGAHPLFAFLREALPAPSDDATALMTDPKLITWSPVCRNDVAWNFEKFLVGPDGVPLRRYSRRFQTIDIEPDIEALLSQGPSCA
# Outline: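 10 nM GPX1 + cpd, 30 min RT; start w/ 1 mM GSH, 0.5 mM cumene hydroperoxide, 0.5 mM NADPH, 100 nM GR, 0.01% BSA; buffer 50 mM Tris-HCl pH 7.5, 2 mM EDTA, 150 mM NaCl; Fl 340/450, 0 & 15 min.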
# [2] = biological target: Phospholipid hydroperoxide glutathione peroxidase GPX4 (Homo sapiens) (UniProt P36969); test: Primary qHTS Assay for Inhibitors of Recombinant Selenoprotein Glutathione Peroxidase 4 (GPX4) (AID 1845192); note: nearly all actives have a fitted effect of over 65% in size; for activity change, negative = inhibition: series mostly up to about 50 µM
# Chain of Phospholipid hydroperoxide glutathione peroxidase GPX4 (Homo sapiens) (P36969 whole entry, looked up): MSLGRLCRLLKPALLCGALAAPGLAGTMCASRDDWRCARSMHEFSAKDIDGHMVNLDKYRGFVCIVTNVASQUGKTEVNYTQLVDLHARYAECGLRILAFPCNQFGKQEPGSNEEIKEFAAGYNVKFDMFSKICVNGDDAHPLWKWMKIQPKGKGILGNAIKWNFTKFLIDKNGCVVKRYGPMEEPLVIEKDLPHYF
# Outline: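 NADPH consumption, followed by fluorescence at 340/450 nm between 0 and 15 min, reports GPX4 activity via coupled glutathione reductase (100 nM). Enzyme 200 nM was pre-exposed to compound 30 min; 0.5 mM cumene hydroperoxide and 1 mM GSH served as substrates.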
# [3] = biological target: Luciferin 4-monooxygenase (Photinus pyralis) (UniProt P08659); test: Primary firefly luciferase (FLuc) qHTS assay for identification of artifact compounds. (AID 1845220); note: nearly all actives have a fitted effect of over 60% in size; for activity change, negative = inhibition: series mostly up to about 54 µM
# Outline: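 FLuc 10 nM; luciferin 10 uM; ATP 10 uM; Tris-acetate pH 7.6, Mg-acetate 10 mM; 15 min RT preincubation; 5 min reaction; luminescence.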
# [4] = tested on: Nanoluciferase (engineered Oplophorus gracilirostris luciferase); test: Primary Nanoluciferase (NLuc) qHTS assay for identification of artifact compounds. (AID 1845222);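 note: NLuc secreted into diluted conditioned medium of S16 cells; series mostly up to about 54 µM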
# Outline: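 NLuc from S16 cell medium (1:55) plus test compounds, 15 min, room temperature. Luminescence after Nano-Glo (1:100) addition, 5 min.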
# [5] = Primary fluorescence-based thiol-reactive (MSTI) qHTS assay for identification of artifact compounds. (AID 1845221); note: nearly all actives have a fitted effect of over 65% in size; note: potency is the fitted concentration of half-maximal effect
# Outline: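 MSTI probe at 4 uM final in 2% DMSO/PBS pH 7.4; compounds, 1 h at room temperature in dark. Fluorescence Ex/Em 525/598 nm, normalised to Acetyl-MSTI and MSTI, fitted to 4-parameter Hill.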
# [6] = Primary redox qHTS assay for identification of artifact compounds. (AID 1845223)
# Outline: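 Amplex Red (25 uM) and HRP (250 mU/mL) in HBSS, with compounds for 15 min, then 250 uM DTT for 30 min, room temperature, dark. Fluorescence 525/598 nm read; normalized to DMSO and 10 uM DA3003; Hill fit.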
# [7] = qHTS drug screen for cell cycle checkpoint inhibitors in PARPi-resistant BRCA-mutant ovarian cancer cell lines. (AID 1963452; calls by dose curve); conditions: PEO1/OlaR viability, CellTiter-Glo luminescence, 96 h, stronger effect = lower value
# Outline: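 PEO1, PEO4 and PEO1/OlaR ovarian cancer cells, 600 per well, exposed 96 h at 37C to a dilution series. Viability read by CellTiter-Glo luminescence, normalized to DMSO and empty wells; activity summarized as Z-AUC.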
# [8] = measured here: PEO1 parental Z-AUC
smiles,measurement,setting,value
C=C(C(=O)O)C1CCC2(C)CCC(O)C(C)(O)C2C1 (stereo not drawn),Potency,[1],inactive
same,Potency,[2],inactive
same,Potency,[3],inactive
same,Potency,[4],inactive
CS(=O)(=O)N1CCC(NC(=O)c2[nH]ncc2NC(=O)c2c(Cl)cccc2Cl)CC1,Potency,[1],inactive
same,Potency,[2],inactive
same,Potency,[3],inactive
same,Potency,[5],inactive
same,Potency,[6],inactive
same,Z-AUC,[7],-1.39 (inactive)
same,Z-AUC,[7]; [8],-1.73
same,Z-AUC,[7]; measured here: PEO4 Z-AUC,-1.67
C[C@@H]1O[C@@H](O[C@H]2[C@H](O)[C@@H](O)[C@H](O[C@H]3[C@H](O[C@H]4CC[C@@]5(C)C(=CC[C@@H]6C5CC[C@]5(C)[C@@H]7[C@H](C[C@@H]65)O[C@]5(CC[C@@](C)(CO[C@@H]6O[C@H](CO)[C@@H](O)[C@H](O)[C@H]6O)O5)[C@H]7C)C4)O[C@H](CO)[C@@H](O)[C@@H]3O)O[C@@H]2CO)[C@H](O)[C@H](O)[C@H]1O (stereo partly drawn),Potency,[1],inactive
same,Potency,[2],inactive
same,"activity change, negative = inhibition",[3],-0.0839% [at 11.6 µM] (inactive)
same,"activity, negative = inhibition",[4],1.75% [at 11.6 µM] (inactive)
CC(CO)C1CCC2(C)CC3C(CO)CC(O)C3C(C)(O)C/C=C/12 (stereo not drawn),Potency,[1],inactive
same,Potency,[2],inactive
same,Potency,[3],inactive
same,Potency,[4],inactive
COc1ccc(N2CCOCC2)c2sc(NC(=O)N3CCC(C)(O)CC3)nc12,Potency,[1],inactive
same,Potency,[2],inactive
same,Potency,[3],inactive
same,Potency,[4],inactive
COc1cc(C(=O)OC[C@H]2O[C@@H](Oc3ccccc3/C=C/C(=O)O)[C@H](O)[C@@H](O)[C@@H]2O)cc(OC)c1OC,Potency,[1],inactive
same,Potency,[2],inactive
same,Potency,[3],inactive
same,Potency,[4],inactive
C/C=C1\[C@H](O[C@@H]2O[C@H](CO)[C@@H](O)[C@H](O)[C@H]2O)OC=C2C(=O)OCCc3ccc(O)c(c3)Oc3ccc(cc3)CCOC(=O)C[C@H]21,Potency,[1],inactive
same,Potency,[2],inactive
same,Potency,[3],inactive
same,Potency,[4],inactive
CC(O)/C=C/C1(O)C(C)C(O[C@@H]2O[C@H](CO)[C@@H](O)[C@H](O)[C@H]2O)C(O)CC1(C)C (stereo partly drawn),Potency,[1],inactive
same,Potency,[2],inactive
same,Potency,[3],inactive
same,Potency,[4],inactive
CC(=O)OC/C=C(\C)C(CC1C(C)=C(OC(C)=O)C(=O)C2C(C)(C)C(O)CCC12C)OC(C)=O (stereo not drawn),Potency,[1],inactive
same,Potency,[2],inactive
same,Potency,[3],inactive
same,Potency,[4],inactive
CC(C)CC1NC(=O)C2CC3(O)c4ccccc4NC3N2C1=O (stereo not drawn),Potency,[1],inactive
same,Potency,[2],inactive
same,Potency,[3],inactive
same,Potency,[4],inactive
COc1ccc(/C=C/C(=O)O[C@@H]2[C@@H](O)[C@H](C)O[C@@H](O[C@H]3[C@@H]4C=CO[C@@H](O[C@H]5O[C@@H](CO)[C@H](O)[C@@H](O)[C@@H]5O)[C@@H]4[C@@]4(CO)O[C@@H]34)[C@@H]2OC(C)=O)cc1,Potency,[1],inactive
same,Potency,[2],inactive
same,Potency,[3],inactive
same,Potency,[4],inactive
CC1(C)C=CN2C(=O)C3=CCCN3C(=O)[C@@H]2C[C@@]12Nc1ccccc1C2=O,Potency,[1],inactive
same,Potency,[2],inactive
same,Potency,[3],inactive
same,Potency,[4],inactive
COc1ccc(/C=C/C(=O)O[C@H]2[C@H](O[C@H]3[C@@H]4C=CO[C@@H](O[C@@H]5O[C@H](CO)[C@@H](O)[C@H](O)[C@H]5O)[C@@H]4[C@@]4(CO)O[C@@H]34)O[C@@H](C)[C@H](O)[C@H]2OC(C)=O)cc1,Potency,[1],inactive
same,Potency,[2],inactive
same,Potency,[3],inactive
same,Potency,[4],inactive
CC(=O)O[C@@H]1CC(C)=C2[C@H]1[C@H](C)CC[C@H]2/C=C(\C)C(=O)O,Potency,[1],inactive
same,Potency,[2],inactive
same,Potency,[3],inactive
same,Potency,[4],inactive
C=CC(=O)Nc1cc(Nc2ncc(Cl)c(-c3c[nH]c4ccccc34)n2)c(OC)cc1N(C)CCN(C)C,Potency,[1],inactive
same,Potency,[2],inactive
same,Potency,[3],inactive
same,Potency,[4],inactive
C[C@@H]1CC[C@]2(C(=O)O)CC[C@]3(C)C(=CCC4[C@@]5(C)C[C@@H](O)[C@H](O)[C@@](C)(CO)C5CC[C@]43C)C2[C@]1(C)O (stereo partly drawn),Potency,[1],inactive
same,Potency,[2],inactive
same,Potency,[3],inactive
same,Potency,[4],inactive
CN1CCc2nc(C(=O)N[C@@H]3C[C@@H](C(=O)N(C)C)CC[C@@H]3NC(=O)C(=O)Nc3ccc(Cl)cn3)sc2C1,Potency,[1],inactive
same,Potency,[2],inactive
same,Potency,[3],inactive
same,Potency,[4],inactive
COC(=O)CC(C)(O)CC(=O)OCc1ccc(O[C@@H]2O[C@H](CO)[C@@H](O)[C@H](O)[C@H]2O)cc1 (stereo partly drawn),Potency,[1],inactive
same,Potency,[2],inactive
same,Potency,[3],inactive
same,Potency,[4],inactive
CC(=O)CC1CCC(C(C)C(=O)OCC(O)CO)O1 (stereo not drawn),Potency,[1],inactive
same,Potency,[2],inactive
same,Potency,[3],inactive
same,Potency,[4],inactive
CC(C)S(=O)(=O)N[C@H]1CCOC[C@@H]1c1ccc(-c2ccc(C#N)s2)cc1,Potency,[1],inactive
same,Potency,[2],inactive
same,Potency,[3],inactive
same,Potency,[4],inactive
Cc1ccc(NC(=O)Nc2cc(C(F)(F)F)ccc2F)cc1Nc1ccc2c(c1)NC(=O)/C2=C\c1ccc[nH]1,Potency,[1],inactive
same,Potency,[2],inactive
same,Potency,[3],inactive
same,Potency,[5],1.34 µM (active)
same,Potency,[6],inactive
same,Z-AUC,[7],0.377 (inactive)
same,Z-AUC,[7]; [8],0.106
same,Z-AUC,[7]; measured here: PEO4 Z-AUC,0.2
CO[C@H]1/C=C\O[C@@]2(C)Oc3c(C)c(O)c4c(O)c(c5c(nc6cc(C)ccn65)c4c3C2=O)NC(=O)/C(C)=C\C=C/[C@H](C)[C@H](O)[C@@H](C)[C@@H](O)[C@@H](C)[C@H](OC(C)=O)[C@@H]1C,Potency,[1],inactive
same,Potency,[2],inactive
same,Potency,[3],inactive
same,Potency,[4],inactive
Cc1ccc(C(=O)N(CCCN)C(c2oc3cc(Cl)ccc3c(=O)c2Cc2ccccc2)C(C)C)cc1 (stereo not drawn),Potency,[1],inactive
same,Potency,[2],inactive
same,Potency,[3],inactive
same,Potency,[4],inactive
CC(O)CCC1C(CO[C@@H]2O[C@H](CO)[C@@H](O)[C@H](O)[C@H]2O)CC(O)CC1(C)C (stereo partly drawn),Potency,[1],inactive
same,Potency,[2],inactive
same,Potency,[3],inactive
same,Potency,[4],inactive
C[C@@H]1O[C@@H](O[C@H]2[C@H](OC(=O)[C@]34CCC(C)(C)C[C@H]3C3=CCC5[C@@]6(C)C[C@H](O)[C@H](O[C@@H]7O[C@H](CO)[C@@H](O[C@H]8OC[C@](O)(CO)[C@H]8O)[C@H](O)[C@H]7O)[C@@](C)(CO)C6[C@H](O)C[C@@]5(C)[C@]3(C)C[C@H]4O)OC[C@H](O)[C@@H]2O)[C@H](O)[C@H](O)[C@H]1O[C@@H]1OC[C@@H](O)[C@H](O[C@@H]2OC[C@](O)(CO)[C@H]2O)[C@H]1O (stereo partly drawn),outcome,[1],inactive [at 9.52 µM]
same,outcome,[2],inactive [at 9.73 µM]
same,outcome,[3],inactive [at 11.6 µM]
same,"activity, negative = inhibition",[4],3.67% [at 11.6 µM] (inactive)
C=C1C(OC(C)=O)CCC2(C)CC3(OC)OC(=O)C(C)=C3CC12 (stereo not drawn),Potency,[1],inactive
same,Potency,[2],inactive
same,Potency,[3],inactive
same,Potency,[4],inactive
same,Potency,[6],inactive
CC1C(=O)OCC2=CCN3CCC(OC(=O)C(C)(O)C1(C)O)C23 (stereo not drawn),Potency,[1],inactive
same,Potency,[2],inactive
same,Potency,[3],inactive
same,Potency,[4],inactive
same,Potency,[6],inactive
